Source: PubChem BioAssay
Coupling enz: qHTS Assay for Inhibitors of Fructose-1,6-bisphosphate Aldolase from Giardia Lamblia: Coupling assay counterscreen; 290,000 tested, 0.67% active; coupling enzyme system counterscreen, AmpLite Red fluorescence; activity change, negative = inhibition, % at 58.2 µM, hits read low; AID 2472, 2010; in the data active = activity change below about -30%
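Final compound at 57.5 uM, incubated 10 min at RT with coupling enzyme reagent (glyceraldehyde-3-phosphate), then 20 min with substrate and AmpLite Red detection. Fluorescence read at 525/598 nm; tests interference with the coupling assay, not aldolase inhibition.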
Tau fluor counter: Counterscreen qHTS for Inhibitors of Tau Fibril Formation, Fluorescence Polarization; tau K18 P301L Alexa594 fluorescence, heparin fibrillization; Potency, µM (series often up to 57.7 µM), inactives show at the top dose activity change, negative = decrease; 280,000 tested, 0.93% active; AID 1463, 2008; note: potency is the fitted concentration of half-maximal effect; nearly all actives have a fitted effect of over 55% in size
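Human K18 P301L tau (15 uM unlabeled plus 0.24 uM Alexa 594-labeled, final) in 100 mM sodium acetate pH 7 was mixed with compound and 20 uM heparin and incubated 6 hr at 37 C.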
Sfp inh: qHTS Assay for Inhibitors of Bacillus subtilis Sfp phosphopantetheinyl transferase (PPTase). Biochemical Sfp PPTase activity, qHTS. 4'-phosphopantetheinyl transferase ffp (Bacillus subtilis), Q9F4F7. Potency, µM, without a hit: largest response in the series, negative = inhibition, hits mostly inhibitors. 310,000 tested, 3.5% active. AID 1490, 2009;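 note: the enzyme is Sfp with the accession as filed and its product quenches rhodamine fluorescence; potency is the fitted concentration of half-maximal effect; 0% = enzyme reaction without inhibitor and -100% = no enzyme wells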
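Reaction rates are the 30-min fluorescence difference (ex 525, em 598 nm) in wells containing 15 nM Sfp, 5 uM rhodamine-CoA and 12.5 uM BHQ-2-YbbR at pH 7.6 with 10 mM MgCl2.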
Tau fibril FP: qHTS for Inhibitors of Tau Fibril Formation, Fluorescence Polarization; Microtubule-associated protein tau (Homo sapiens), P10636; K18 P301L tau heparin fibrillization, Alexa594 FP, 6 h; Potency, µM (titrated, usually from 57.7 µM), for the others: at the highest dose activity, negative = inhibition, usual class: inhibitors; 280,000 tested, 0.39% active; note: potency is the fitted concentration of half-maximal effect; nearly all actives have a fitted effect of over 55% in size
Target sequence (P10636 561-689 P618L limits assumed): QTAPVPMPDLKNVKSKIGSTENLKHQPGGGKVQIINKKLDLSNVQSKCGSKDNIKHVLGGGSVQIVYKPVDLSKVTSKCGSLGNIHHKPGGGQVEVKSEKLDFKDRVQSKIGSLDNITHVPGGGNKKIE
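Human tau K18 […] P301L fragment, 15 uM unlabeled plus 0.24 uM Alexa 594-labeled tau (final), with compound and 20 uM heparin in 100 mM sodium acetate pH 7; 6 hr at 37 C, then Alexa 594 FP read.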
G9a block: qHTS Assay for Inhibitors of Histone Lysine Methyltransferase G9a | Histone-lysine N-methyltransferase EHMT2 (Homo sapiens), Q96KQ7 | G9a H3K9 monomethylation, AlphaScreen, 2 h | Potency, µM (doses to about 102 µM), for inactives: at the top dose activity, negative = inhibition, usual class: inhibitors | 350,000 tested, 8.8% active; note: potency is the fitted concentration of half-maximal effect; nearly all actives have a fitted effect of over 75% in size
Target sequence (Q96KQ7 913-1193 limits assumed): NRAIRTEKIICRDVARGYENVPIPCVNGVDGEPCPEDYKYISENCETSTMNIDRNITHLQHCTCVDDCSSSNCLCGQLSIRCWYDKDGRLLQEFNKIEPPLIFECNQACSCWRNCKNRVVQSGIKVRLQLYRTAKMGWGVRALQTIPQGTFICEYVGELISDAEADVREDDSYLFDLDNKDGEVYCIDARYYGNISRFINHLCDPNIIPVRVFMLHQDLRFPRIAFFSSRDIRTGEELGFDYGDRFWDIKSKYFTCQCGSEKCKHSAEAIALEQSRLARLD
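Methyltransferase reactions run at room temperature for 2 h (20 nM enzyme, 500 nM biotin-H3K9 peptide, 20 uM SAM) after a 15 min compound preincubation; product detected by AlphaScreen beads and anti-H3K9me1 antibody.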
Tau fibril ThT: qHTS for Inhibitors of Tau Fibril Formation, Thioflavin T Binding; recombinant tau K18 P301L, heparin-induced fibrillization, ThT fluorescence; Potency, µM (series often up to 57.4 µM), for the others: at the top dose activity, negative = inhibition, hits mostly inhibitors; 270,000 tested, 2.1% active; note: potency is the fitted concentration of half-maximal effect; nearly all actives have a fitted effect of over 55% in size
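Fibril formation assay: tau K18 P301L at 15 uM with trace Alexa 594 label, heparin inducer 20 uM, pH 7 sodium acetate buffer, 37 C for 6 hr; endpoint ThT signal.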
* marks the source's active call; other numbers are inactive results; ? = inconclusive; · = no result shown; [ ] = dose if it differs, or a comment. Shown are actives, neighbours in structure and some others; about 11% of the full set was active somewhere. Unless noted, calls come from the whole dose curve; as a rule, active = well fitted curve in the direction sought with a large enough effect; inconclusive = small, poorly fitted or top-dose-only effect, or another doubt; inactive = no such curve, though single readings can be large; an effect the other way counts as inactive or inconclusive. Unless noted, % is set by controls: 0 for no effect and ±100 for the full control effect.

SMILES | Coupling enz | Tau fluor counter | Sfp inh | Tau fibril FP | G9a block | Tau fibril ThT
Cc1ccc(CNC(=O)CCS(=O)(=O)c2ccc(Br)s2)o1 | 1 | 11% | 40µM* | -2% | ? | -4%
Cc1ccc(OCCn2c(Br)nc3c2c(=O)n(C)c(=O)n3C)cc1 | -50* | 1% | 7% | 6% | -12%[59 µM] | -4%
CCCOC(=O)c1ccc(Oc2cn[nH]c2-c2ccc(OCC)cc2O)cc1 | -5 | 8.9µM*[quencher] | 26% | ? | 58%[59 µM] | -8%
COc1ccccc1NNC(=O)c1cc(C(C)(C)C)nn1Cc1ccccc1 | 0 | -21% | 10% | 4% | 13µM* | -12%
Cc1cc2oc(=O)cc(CSc3nnc(-c4cccs4)o3)c2cc1C(C)C | 3 | 7% | -9% | 6% | 35µM* | 7%
CC(=O)Nc1ccc(Nc2ccc3cc(S(=O)(=O)N4CCCCC4)ccc3n2)cc1 | · | 14µM*[quencher] | · | 14% | ? | ?
CC(=O)C1(C)CC2(CC(C)(C)OC2=O)C(=O)O1 (centres undefined) | 0 | -15% | 11% | 2% | · | -9%
COc1ccc(C)cc1Nc1n[n+](-c2ccccc2)c(-c2c(OC)ccc3ccccc23)s1 | · | · | · | · | 21%[2.33 µM] | ·
CC(=O)N1CCc2c(sc(NC(=O)CCS(=O)(=O)c3ccc(C)cc3)c2C#N)C1 | · | · | · | · | -47% | ·
COC/C=C/C1=CC2=CC(=O)C(C)(OC(=O)c3ccc(Cl)nc3)C(=O)C2=CO1 (centres undefined) | 2 | -16% | -13% | 0% | · | ?
CC(c1n[nH]c(=S)n1-c1ccc(Cl)cc1)N(C)C (centres undefined) | 13 | -4% | -26% | 0% | 8.9µM* | -4%
COc1ccc(OC)c(NS(=O)(=O)c2ccc(-c3cc(C)no3)s2)c1 | · | -30% | · | -3% | -9%[59 µM] | -13%
Cc1ccc(S(=O)(=O)Nc2ccc(O)c(Sc3ncn[nH]3)c2)cc1 | -10 | -2% | 9% | 2% | ? | -5%
COc1ccccc1NC(=S)NNC(=O)c1ccncc1 | -1 | 5% | 24% | 0% | ? | -1%
S=c1[nH]nc(COc2ccccc2)n1C1CCCCC1 | 3 | 4% | 4% | 4% | 2.5µM* | 1%
Nc1ccc(N(CCO)CCO)cc1 | -38* | ? | 13µM* | 16µM* | 11µM* | 11µM*
COc1ccc2[nH]c(-c3ccccc3)cc2c1 | -8 | 13µM*[quencher] | 5% | 9% | -33% | ?
NC(=O)Nc1ccc(C(=O)OCC(=O)N2CCCC2=O)cc1 | · | · | · | · | -6%[59 µM] | ·
CCCC1CC(=O)OC1(C)C(=O)CSc1n[nH]c(-c2ccccc2)n1 (centres undefined) | 2 | -13% | ? | -9% | 11µM* | -1%
O=C(N/N=C/c1ccncc1)c1ccccn1 | 0 | · | ? | · | 2µM* | ·
COc1ccc(-c2oc3ccccc3c(=O)c2OCC(=O)O)cc1 | 8 | 1% | 18% | 1% | 2% | -2%
CCN(C(=O)COC(=O)COc1ccccc1Cl)c1c(N)n(Cc2ccccc2)c(=O)[nH]c1=O | · | · | · | · | 21%[12.7 µM] | ·
Cc1ccc(C(=O)N/N=C/c2cn(Cc3ccccc3)c3ccccc23)cn1 | 0 | ? | -12% | 16% | · | ?
OCCCNC(=S)Nc1ccc2nccnc2c1 | -22 | -18% | -22% | -9% | · | -21%
CC1(C)OC(C(O)(c2cc(F)c(F)c(F)c2)c2cc(F)c(F)c(F)c2)C(C(O)(c2cc(F)c(F)c(F)c2)c2cc(F)c(F)c(F)c2)O1 (centres undefined) | 0 | -21%[11.6 µM] | -5% | -8%[11.6 µM] | · | -5%[11.5 µM]
